Inconclusive results are not listed. Calls of active or inactive are those of the source. Calls follow the shape of the dose curve; as a rule, active = well fitted cell-killing curve with a large enough effect in the repeat runs; inconclusive = weak or mixed curves, or effect the other way; inactive = no such curve, though single readings can be large or run the other way.
experiment: qHTS assay to identify small molecule antagonists of the vitamin D receptor (VDR) signaling pathway - cell viability counter screen (AID 743225); conditions: VDR-bla HEK293T viability, CellTiter-Glo luminescence, 16 h; series mostly up to 61 µM; also: nearly all actives have a fitted effect of over 50% in size
Procedure, shortened: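 In this counter screen, VDR-bla HEK 293T cells receive test compound plus 3 nM final calcitriol for 16 h at 37C. Room-temperature steps of 2 h with the beta-lactamase substrate, then 30 min with CellTiter-Glo, precede the luminescence read.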

SMILES | outcome
CCCCC(CC)COCCC#N (centres undefined) | inactive
O=C1OC(=O)C2CC=CCC12 (centres undefined) | inactive
C=CCCC | inactive
C=C(C)C(=O)OCCCCCCCCCCOC(=O)C(=C)C | inactive
CC(O)CN (centres undefined) | inactive
COC(=O)C(C)(C)C | inactive
Cc1cc(N)n(-c2ccccc2)n1 | inactive
CC[C@H](NC(C)C)[C@H](O)c1ccc(O)c2[nH]c(=O)ccc12 | inactive
CC(O)C(C)O (centres undefined) | inactive
NC(=O)c1ccccc1C(N)=O | inactive
O=Cc1ccc(Cl)c([N+](=O)[O-])c1 | inactive
O=C(OCCOCCOCCOC(=O)c1ccccc1)c1ccccc1 | inactive
CC1(C)CC(=O)CC(C)(C)N1 | inactive
CO[C@@H]1COCC[C@@H]1N[C@@H]1CC[C@@](C(=O)N2CCc3ncc(C(F)(F)F)cc3C2)(C(C)C)C1 | inactive

Source: PubChem BioAssay (Tox21)
